Experiment [1] can be described thus: compounds binding Alexa647 anti-His antibody – biochemical, small-molecule microarray, 635 nm fluorescence, artefact control for SMM control protein annotation, primary screen (AID 1128).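 Note: score merges feature fluorescence with signal-to-noise for each printed compound spot.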 As to conditions: higher = more signal.
Experiment [2] concerns Human papillomavirus type 1a E7 protein (residues 1-88). The experiment can be described thus: HPV1a E7 small-molecule binders, primary screen, biochemical, small-molecule microarray, residues 1-88, 635 nm (AID 1129). The conditions noted are these: small-molecule microarray binding, fluorescence 635 nm; higher = more signal.
Experiment [3] has as its target Focal adhesion kinase 1 (Homo sapiens) (UniProt Q05397). The experiment can be described thus: PTK2 protein binding on printed compound slides – biochemical, small-molecule microarray, 635/667 nm fluorescence, BSA, DTT, primary screen (AID 1130).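 Note: composite of spot emission at 667 nm and signal to noise over triplicate slides.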 As to conditions: 635 nm fluorescence, higher = more signal.
For experiment [4], the system named is Fibrinogen (Alexa647-labelled). The experiment can be described thus: Alexa647-fibrinogen binding to printed small molecules – biochemical, small-molecule microarray, 635/667 nm fluorescence, artefact control for SMM control-protein annotation, profiling panel (AID 1131).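 Note: z-score merges 667 nm fluorescence with per-spot signal-to-noise over triplicate slides.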 As to conditions: fibrinogen-A647 binding fluorescence, higher = more signal.
Experiment [5] addresses Follistatin (Homo sapiens) (UniProt P19883). The experiment can be described thus: FST protein binding to printed compounds – biochemical, small-molecule microarray, 635/667 nm fluorescence, primary screen (AID 1132). The conditions noted are these: 635 nm fluorescence, higher = more signal.
Experiment [6] deals with Fibroblast growth factor 2 (Homo sapiens) (UniProt P09038). The experiment can be described thus: basic fibroblast growth factor binding to printed compounds – biochemical, small-molecule microarray, 635/667 nm fluorescence, primary screen (AID 1133). As to conditions: FGF2, fluorescence 635/667, higher = more signal.
Experiment [7] can be described thus: JC-1 mitochondrial potential readout, lung cancer cells – cell-based, A549, JC-1 fluorescence, basal, 24 h, 100 nL, profiling panel (AID 1138).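 Note: A549 lung adenocarcinoma cells under basal conditions with no added stimulus; test concentration not given here.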 The conditions noted are these: higher = more signal.
The subject of another experiment is Lefty1. The experiment in a line: Lefty1 protein binding to printed compounds – biochemical, small-molecule microarray, 635/667 nm fluorescence, primary screen (AID 1139). The conditions noted are these: fluorescence 635/667, higher = more signal.
Experiment [8] has as its system wheat germ agglutinin (Triticum aestivum), Alexa647-labelled. The experiment in a line: Alexa647-WGA lectin binding to printed small molecules – biochemical, small-molecule microarray, 635/667 nm fluorescence, artefact control for SMM control-protein annotation, profiling panel (AID 1140).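 Note: score merges 667 nm feature emission with signal to noise over triplicate slides.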 As to conditions: WGA-A647 binding, 635 nm fluorescence, higher = more signal.

Experiment [9] concerns the target Luciferin 4-monooxygenase (Photinus pyralis) (UniProt P08659). The experiment in a line: inhibition of purified Photinus pyralis luciferase – biochemical, luminescence, purified enzyme, 2006 set, primary screen (AID 1141).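 Note: cell-free assay with purified firefly luciferase at 100 ng per well in PBS; test concentration not given here.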 The conditions noted are these: purified firefly luciferase, SteadyGlo luminescence, 30 min; higher = more signal, called active from +8 up or from −8 down.

Experiment [10] deals with Wnt5a (protein binding on small-molecule microarray). The experiment can be described thus: small molecules binding Wnt5a protein – biophysical, small-molecule microarray, 635/667 nm fluorescence, primary screen (AID 1142).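 Note: fluorescence read at 667 nm with signal to noise per printed feature.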 The conditions noted are these: 635 nm fluorescence, higher = more signal.
The nature of experiment [11]: ATP-based viability of Huh7 replicon cells – cell-based, CellTiter-Glo luminescence, basal, 48 h, cytotoxicity control for HCV replication inhibitor project, primary screen (AID 1143).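 Note: Huh7 hepatoma cells carrying a hepatitis C replication reporter with no stimulus; test concentration not given here.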 The conditions noted are these: higher = more signal, called active from +8 up or from −8 down.
Experiment [12] is described as follows: Pseudomonas biofilm growth suppression – PAO1 strain, BacTiter-Glo luminescence, LB-PBS, primary screen (AID 1144). The conditions noted are these: P. aeruginosa PAO1 biofilm, 12 h, higher = more signal.
The nature of experiment [13]: basal CRE-LacZ reporter activity in PC12 – cell-based, unstimulated, primary screen (AID 1145). The conditions noted are these: no forskolin, luminescence, 4.5 h, higher = more signal, called active from +8 up or from −8 down.
Experiment [14] in a line: forskolin-driven CRE-LacZ activity in PC12 – cell-based, CRE-LacZ reporter, forskolin-stimulated, primary screen (AID 1146).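 Note: PC12 cells with 6xCRE LacZ reporter stimulated by forskolin 10 µM; beta-galactosidase reporter signal reflecting CREB driven transcription.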 As to conditions: luminescence, 4.5 h, higher = more signal, called active from +8 up or from −8 down.
Experiment [15] has as its target Streptavidin (Streptomyces avidinii) (UniProt P22629). The experiment can be described thus: compounds binding control protein streptavidin – biophysical, small-molecule microarray, 635/667 nm fluorescence, artefact control for SMM compound annotation, primary screen (AID 1147).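 Note: signal reflects streptavidin binding to arrayed compounds as a control protein.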 The conditions noted are these: higher = more signal.
Experiment [16] is described as follows: probe aInhba binding on compound microarray – biochemical, small-molecule microarray, 635/667 nm fluorescence, primary screen (AID 1148).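 Note: score merges 667nm spot fluorescence with signal-to-noise for antibody binding to printed compounds.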 As to conditions: higher = more signal.
Experiment [17] addresses Torsin-1A (Homo sapiens) (UniProt O14656). The experiment can be described thus: TOR1A wild-type binding on microarray – cell lysate, small-molecule microarray, lysate, 635/667 nm, primary screen (AID 1149). As to conditions: COS7 hTOR1A-WT lysate, 635 nm fluorescence, higher = more signal.
Experiment [18] shares this target. The experiment can be described thus: torsin A mutant lysate binding on microarrays – cell lysate, small-molecule microarray, COS7 lysate, 635/667 nm fluorescence, primary screen (AID 1150).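 Note: score pools 667 nm emission and signal to noise measuring lysate protein binding.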 The conditions noted are these: COS7 hTOR1A mutant lysate, 635 nm fluorescence, higher = more signal.
Experiment [19] relates to Sonic hedgehog protein (Shh). The experiment in a line: Sonic hedgehog microarray binding compounds – biochemical, small-molecule microarray, 635/667 nm fluorescence, primary screen (AID 1151).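 Note: Shh protein binding to compounds spotted on small-molecule microarray slides; score combines spot fluorescence intensity with signal-to-noise across triplicate slides.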 As to conditions: 635 nm fluorescence, higher = more signal.

The source made the active and inactive calls. Unless noted, the rule behind the calls is not given here.

Sequence of Streptavidin (Streptomyces avidinii) (P22629 whole entry, looked up): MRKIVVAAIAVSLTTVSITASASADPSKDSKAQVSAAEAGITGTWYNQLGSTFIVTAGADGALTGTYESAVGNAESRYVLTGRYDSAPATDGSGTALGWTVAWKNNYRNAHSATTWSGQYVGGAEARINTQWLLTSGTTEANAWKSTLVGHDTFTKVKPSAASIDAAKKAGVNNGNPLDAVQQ
Sequence of Luciferin 4-monooxygenase (Photinus pyralis) (P08659 whole entry, looked up): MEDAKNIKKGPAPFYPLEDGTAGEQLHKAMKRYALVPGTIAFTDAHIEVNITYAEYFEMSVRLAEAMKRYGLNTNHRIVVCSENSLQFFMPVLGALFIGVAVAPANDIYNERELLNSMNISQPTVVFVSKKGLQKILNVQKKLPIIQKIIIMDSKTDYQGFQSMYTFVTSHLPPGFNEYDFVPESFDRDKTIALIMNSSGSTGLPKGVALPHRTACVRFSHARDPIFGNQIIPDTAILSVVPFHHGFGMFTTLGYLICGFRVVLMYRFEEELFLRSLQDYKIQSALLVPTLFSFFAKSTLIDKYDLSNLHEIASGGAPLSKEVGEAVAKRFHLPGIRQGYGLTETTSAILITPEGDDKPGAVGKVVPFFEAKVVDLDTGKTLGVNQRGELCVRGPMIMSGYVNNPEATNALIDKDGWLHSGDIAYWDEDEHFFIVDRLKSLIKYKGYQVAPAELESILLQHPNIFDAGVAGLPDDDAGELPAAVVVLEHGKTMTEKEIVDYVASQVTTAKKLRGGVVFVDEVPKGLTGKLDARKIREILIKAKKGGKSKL
Sequence of Fibroblast growth factor 2 (Homo sapiens) (P09038 whole entry, looked up): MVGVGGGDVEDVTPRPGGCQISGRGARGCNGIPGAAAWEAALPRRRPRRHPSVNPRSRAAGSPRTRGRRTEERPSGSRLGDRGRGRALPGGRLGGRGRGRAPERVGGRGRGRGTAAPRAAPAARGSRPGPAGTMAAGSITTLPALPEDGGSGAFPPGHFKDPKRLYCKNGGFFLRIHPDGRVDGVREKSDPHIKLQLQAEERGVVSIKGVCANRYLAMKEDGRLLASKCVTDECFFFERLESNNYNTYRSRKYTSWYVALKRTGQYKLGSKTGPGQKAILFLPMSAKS
Sequence of Focal adhesion kinase 1 (Homo sapiens) (Q05397 whole entry, looked up): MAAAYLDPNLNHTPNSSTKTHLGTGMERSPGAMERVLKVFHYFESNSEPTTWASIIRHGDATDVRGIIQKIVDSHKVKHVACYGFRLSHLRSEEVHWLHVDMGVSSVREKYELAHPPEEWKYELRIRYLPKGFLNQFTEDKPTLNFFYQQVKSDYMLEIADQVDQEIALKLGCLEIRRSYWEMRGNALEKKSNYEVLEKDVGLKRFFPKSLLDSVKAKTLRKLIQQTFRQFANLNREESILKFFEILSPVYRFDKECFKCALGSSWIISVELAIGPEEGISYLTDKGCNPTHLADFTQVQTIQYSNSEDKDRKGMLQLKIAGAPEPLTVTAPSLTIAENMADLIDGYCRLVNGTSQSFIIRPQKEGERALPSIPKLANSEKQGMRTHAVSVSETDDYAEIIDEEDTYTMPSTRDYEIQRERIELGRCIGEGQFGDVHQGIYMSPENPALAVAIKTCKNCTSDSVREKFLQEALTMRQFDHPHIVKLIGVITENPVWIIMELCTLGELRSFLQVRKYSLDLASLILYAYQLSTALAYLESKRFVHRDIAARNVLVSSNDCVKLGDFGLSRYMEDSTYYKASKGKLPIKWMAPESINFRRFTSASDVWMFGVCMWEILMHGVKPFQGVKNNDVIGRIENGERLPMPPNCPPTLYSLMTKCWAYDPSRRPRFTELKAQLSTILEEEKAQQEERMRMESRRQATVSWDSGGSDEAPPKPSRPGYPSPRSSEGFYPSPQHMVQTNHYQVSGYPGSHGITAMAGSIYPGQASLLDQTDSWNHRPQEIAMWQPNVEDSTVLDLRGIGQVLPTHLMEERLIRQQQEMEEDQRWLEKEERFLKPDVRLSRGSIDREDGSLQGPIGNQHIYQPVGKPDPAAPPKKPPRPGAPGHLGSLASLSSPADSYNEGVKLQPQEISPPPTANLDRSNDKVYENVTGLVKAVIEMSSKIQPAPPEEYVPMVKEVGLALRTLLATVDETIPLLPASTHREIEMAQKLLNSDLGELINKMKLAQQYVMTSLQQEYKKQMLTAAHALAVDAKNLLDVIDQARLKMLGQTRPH
Sequence of Torsin-1A (Homo sapiens) (O14656 whole entry, looked up): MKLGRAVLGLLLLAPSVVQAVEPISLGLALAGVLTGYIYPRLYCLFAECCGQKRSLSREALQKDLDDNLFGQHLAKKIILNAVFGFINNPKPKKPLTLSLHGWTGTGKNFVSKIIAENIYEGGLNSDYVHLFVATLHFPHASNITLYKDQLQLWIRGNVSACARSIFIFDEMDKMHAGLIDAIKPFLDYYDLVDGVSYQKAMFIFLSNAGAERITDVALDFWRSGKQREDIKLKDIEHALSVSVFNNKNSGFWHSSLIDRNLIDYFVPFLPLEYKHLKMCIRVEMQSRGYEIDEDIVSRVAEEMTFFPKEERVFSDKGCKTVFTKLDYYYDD
Sequence of Follistatin (Homo sapiens) (P19883 whole entry, looked up): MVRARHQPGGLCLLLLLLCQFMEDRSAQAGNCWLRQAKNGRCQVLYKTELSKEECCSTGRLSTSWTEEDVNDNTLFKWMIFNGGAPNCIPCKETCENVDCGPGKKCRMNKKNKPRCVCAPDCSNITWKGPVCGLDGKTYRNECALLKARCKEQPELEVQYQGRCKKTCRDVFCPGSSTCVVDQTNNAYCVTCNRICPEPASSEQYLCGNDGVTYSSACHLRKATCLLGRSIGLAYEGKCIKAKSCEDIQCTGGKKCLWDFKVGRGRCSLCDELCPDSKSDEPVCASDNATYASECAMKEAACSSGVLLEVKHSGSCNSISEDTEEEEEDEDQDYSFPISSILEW

For the molecule `CCCC=C(CCC)[C@@H](NC(=O)CCc1ccccc1)c1ccc(C(F)(F)F)cc1`, the composite z-score in [1] was determined as 0.608; in experiment [2], 1.16; in [3], 0.398; in [4] it was 0.973; in [5], 0.809; in [6], 0.94. In addition, the composite z-score in the experiment on Lefty1 was 0.17; in [8], 0.71; in [10], -0.0114; in experiment [15] it was 1.07; in experiment [16] it was 0.0374; with Torsin-1A (Homo sapiens) [17], 0.983. For the same molecule, the composite z-score is 0.801 with Torsin-1A (Homo sapiens) [18] and -0.37 in experiment [19]. Moreover, the z-score is 3.02 in experiment [7]; 1.31 (inactive) in experiment [9]; -2.08 (inactive) in experiment [11]; 0.715 (inactive) in experiment [12]; -0.568 (inactive) in experiment [13]; 0.318 (inactive) in [14].

`CN1C(=O)C2C=CC(C(O)c3cc(C(F)(F)F)cc(C(F)(F)F)c3)N(NC(=O)OC(C)(C)C)C2C1=O` (stereo not given): the composite z-score in experiment [1] was 1.12; in experiment [2], 1.2; in experiment [3], 0.753; in experiment [4], 0.982; in experiment [5], 1.27; in experiment [6], -0.396. The composite z-score was determined as 0.369 in the experiment with Lefty1; 0.713 in experiment [8]; 0.135 in [10]; 1.6 in experiment [15]; 0.29 in experiment [16]; 0.49 with Torsin-1A (Homo sapiens) [17]. Further, the composite z-score with Torsin-1A (Homo sapiens) [18] worked out at 1.32; in experiment [19], 0.433. Moreover, the z-score is 0.717 in experiment [7]; 0.75 (inactive) in [9]; -2.4 (inactive) in [11]; 0.999 (inactive) in experiment [12]; 0.0467 (inactive) in experiment [13]; 0.587 (inactive) in experiment [14].

Take `[N-]=[N+]=Nc1ccccc1C[C@@]1(C(=O)O)N=C(c2ccc(OCCCO)cc2)O[C@@H]1c1ccccc1N=[N+]=[N-]`: the composite z-score in [1] is 2.68; in [2] it was 1.25; in experiment [3] it was 0.968; in experiment [4] it was 0.963; in [5], 0.46; in experiment [6], -0.606. The composite z-score was -0.817 with Lefty1; 1.44 in experiment [8]; -0.166 in experiment [10]; 1.96 in [15]; 0.151 in experiment [16]; 0.0274 with Torsin-1A (Homo sapiens) [17]. For the same molecule, the composite z-score was 0.286 with Torsin-1A (Homo sapiens) [18] and -0.744 in experiment [19]. Besides, the z-score in experiment [7] was 0.125; in experiment [9], -5.43 (inactive); in [11], -1.92 (inactive); in experiment [12], 0.0288 (inactive); in experiment [13], 2.09 (inactive); in experiment [14], -0.333 (inactive).

For the molecule `CCOC(=O)C1=CC[C@@H](c2ccccc2)N(S(=O)(=O)c2ccc(C)cc2)[C@H]1C=Cc1ccccc1`, the composite z-score in experiment [1] was 0.906; in experiment [2], 0.943; in experiment [3], 0.289; in experiment [4] it was -0.181; in [5] it was -0.28; in [6] it was -0.463. The composite z-score with Lefty1 is -0.584; in [8], 0.152; in experiment [10] it was -0.109; in experiment [15], 0.261; in experiment [16] it was 0.0713; with Torsin-1A (Homo sapiens) [17], 0.0331. Besides, the composite z-score with Torsin-1A (Homo sapiens) [18] was -0.0749; in experiment [19] it was -0.723. Moreover, the z-score in [7] was 2.17; in experiment [9], 1.45 (inactive); in experiment [11], -2.35 (inactive); in experiment [12] it was 0.17 (inactive); in experiment [13] it was -0.0696 (inactive); in experiment [14], 0.521 (inactive).

Values taken from PubChem BioAssay.
